Our source for the growth inhibition and condensed nuclei values is PubChem BioAssay AID772 (SRMLSC, 2007).

The experiment is described as follows: HT29 colon tumor cell growth inhibition, primary screen, imaging, high content imaging, 72 h, CellTiter-Glo (AID 772).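 On condensed nuclei: condensed means nuclear area below control median minus 1.5 SD.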 To be noted: HCS imaging cell count, at 10 µM, stronger effect = higher value; for condensed nuclei: measured here: percent cells with condensed nuclei. (In general: Cellular ATP, detected with luciferase, serves as a proxy for viable cell number.)
The mark [1] stands for this setting: measured here: ATP CellTiter-Glo viability.

Structures are written as SMILES. The whole screen tested about 3,300 compounds, of which about 20 (0.6%) were called active.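 How the source made its calls: active means growth inhibition above 90%, meaning viable cell count cut by more than 90% versus vehicle controls; inactive means growth inhibition below 90%.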 What follows is part of a selection rich in actives, with near analogues and random picks from the rest.

Turning to `O=C(CCC(=O)CCN1CCCCC1)CCN1CCCCC1`, the growth inhibition is 28.4% (inactive) and the condensed nuclei stood at 16.4%. Besides, the growth inhibition under setting [1] came out at 14.4%.

Turning to `Cc1ccccc1N1C(=O)CC(Sc2nnc(-c3ccccc3)o2)C1=O` (centres undefined), the growth inhibition was -77.9% (inactive) and the condensed nuclei is 3.38%. Besides, under setting [1], the growth inhibition turned out to be -47.7%.

With `Cc1ccc2[nH]c3c(N4CCCCCC4)ncnc3c2c1`, the growth inhibition is 96.5% (active) and the condensed nuclei was 39.6%. For the same compound, the growth inhibition under setting [1] amounted to 96%.

Regarding `Clc1ccccc1-c1nn2c(-c3ccccn3)nnc2s1`, the growth inhibition is -1.22% (inactive) and the condensed nuclei is 15.7%. For the same compound, the growth inhibition under setting [1] is 21.5%.

On to `O=C(OCC#CCSc1nnc(-c2ccccc2)o1)c1cccs1`, for which the growth inhibition is 38% (inactive) and the condensed nuclei is 10.3%. Besides, the growth inhibition under setting [1] was 5.5%.

`COc1cccc2c(=O)c(SC(F)(F)C(F)C(F)(F)F)c(C)[nH]c12` (centres undefined): the growth inhibition was 94% (active) and the condensed nuclei was found to be 36.9%. In addition, the growth inhibition under setting [1] is 65.5%.

For `COc1cccc(-c2nc(NCCN3CCOCC3)c3ccccc3n2)c1O`, the growth inhibition was 38% (inactive) and the condensed nuclei was found to be 23.4%. In addition, under setting [1], the growth inhibition is 86.2%.

Regarding `COCCCNc1nc(-c2ccncc2)nc2ccccc12`, the growth inhibition was 89.9% (inactive) and the condensed nuclei came to 44.1%. For the same compound, the growth inhibition under setting [1] was 86.6%.

Turning to `Cc1nc2sccn2c(=O)c1CCN1CCC(=C(c2ccccc2)c2ccc(F)cc2)CC1`, the growth inhibition is 29.7% (inactive) and the condensed nuclei stood at 5.93%. Under setting [1], the growth inhibition is 6.78%.

Regarding `CCOC(=O)c1[nH]c2ccc(C)cc2c1N=CN(CC)CC`, the growth inhibition is 1.88% (inactive) and the condensed nuclei came to 12.3%. Further, the growth inhibition under setting [1] was -13%.

`COC(=O)c1ccccc1NC(=O)CSc1nnc(-c2ccncc2)o1`: the growth inhibition is 11.7% (inactive) and the condensed nuclei turned out to be 4.89%. Besides, the growth inhibition under setting [1] amounted to -27.3%.

With `CCc1[nH]c(=O)c(C#N)c2c1CSC(C)(C)C2`, the growth inhibition was 9.49% (inactive) and the condensed nuclei worked out at 4.45%. The growth inhibition under setting [1] was -3.16%.

For the compound `C=CCNc1nc(-c2ccc(O)c(C(N)=O)c2)cs1`, the growth inhibition is -5% (inactive) and the condensed nuclei worked out at 8.5%. Further, the growth inhibition under setting [1] was 38.5%.

For the compound `CCC(NC(=O)Nc1cc(OC)c(OC)c(OC)c1)(C(F)(F)F)C(F)(F)F`, the growth inhibition is 9.36% (inactive) and the condensed nuclei is 2.2%. Besides, the growth inhibition under setting [1] was -14.6%.

`CCOC(=O)/C(C#N)=C1\Nc2ccccc2N=C1N(CC(C)C)CC(C)C`: the growth inhibition was 15.8% (inactive) and the condensed nuclei came out at 3.37%. In addition, the growth inhibition under setting [1] was -0.53%.

For the compound `Fc1ccc(C2C3=C(Nc4ncnn42)c2ccccc2OC3c2ccncc2)cc1` (centres undefined), the growth inhibition was 61.8% (inactive) and the condensed nuclei came out at 17.7%. Also, the growth inhibition under setting [1] was 20.5%.

For the compound `Cc1ccc(N2C(=O)C3ON(c4ccccc4)C(c4ccncc4)C3C2=O)c(C)c1` (centres undefined), the growth inhibition was 10.2% (inactive) and the condensed nuclei worked out at 8.14%. Further, the growth inhibition under setting [1] was determined as 1.38%.

Regarding `S=C(N=Nc1ccccc1)NNc1ccccc1`, the growth inhibition is 5.63% (inactive) and the condensed nuclei was found to be 9.9%. The growth inhibition under setting [1] is 9.94%.
